Experimental data: PubChem BioAssay (NCATS)
Values joined by “and” are separate entries in the source; they are usually repeats but may differ in a detail not shown here. Identical values can stand only once. Inconclusive results are not listed. Active and inactive are the calls of the source. Unless noted, calls come from the whole dose curve; as a rule, active = well fitted curve in the direction sought with a large enough effect; inconclusive = small, poorly fitted or top-dose-only effect, or another doubt; inactive = no such curve, though single readings can be large; an effect the other way counts as inactive or inconclusive.

Key:
[1] = target: Mitogen-activated protein kinase 10 (Mus musculus) (UniProt Q61831); assay: JNK3 AlphaScreen Assay (AID 530; active = well fitted curve in either direction with a large enough effect, not every such curve was filed as active;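 note: kinase came from lysate of stimulated human HepG2 cells; signal reports phosphorylation of biotinylated GST-cJun 1-79 at Ser73 with 10 µM ATP; % is set by controls: 0 for no effect and ±100 for the full control effect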)
How it was run: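 qHTS titrations with 15 min compound pre-incubation before adding ATP (10 uM final). Read-out: AlphaScreen of Ser73-phosphorylated biotin-GST-cJun using HepG2 lysate JNK3 activated by IL-1β and TNFα.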

[2] = Cell Viability - N2a (AID 540); conditions: N2a mouse neuroblastoma cell viability; activity change, negative = cytotoxicity: at 92.2 µM (top of the series);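 note: cells exposed to compound for 40 h at 37 °C; plate controls were DMSO alone for no effect and tamoxifen control for full effect; nearly all actives have a fitted effect of over 45% in size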
How it was run: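 Cytotoxicity was scored as loss of cellular ATP in N2a cells, a mouse neuroblastoma line. Compounds are applied in a qHTS concentration series for 40 hr at 37 °C.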

[3] = Cell Viability - Renal Proximal Tubule (AID 545);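 note: cells exposed to compound for 40 hours; 0% = DMSO only and -100% = 100 µM tamoxifen; nearly all actives have a fitted effect of over 40% in size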
How it was run: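 Cytotoxicity is scored as a concentration-dependent drop in cellular ATP in primary rat renal proximal tubule cells exposed for 40 hr. AC50 derives from Hill modelling.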

[4] = Cellular Toxicity (caspase-3) SHSY5Y (AID 657);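 note: cells exposed to compound for 16 hours at 37 °C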
How it was run: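 Cells plated and incubated 5 h at 37 °C, dosed over a concentration range, incubated 16 h, then given Caspase-Glo 3/7 reagent for 1 h at room temperature before luminescence reading. Staurosporine (10 uM) defined full stimulation.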

[5] = MultiTox-Fluor Cytotoxicity Assay - LYMP1-002 - Dead Cells (AID 960);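 note: 0% = DMSO and 100% = tetraoctylammonium bromide; nearly all actives have a fitted effect of over 60% in size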
How it was run: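 Cells were plated, rested 5 hr, then treated with compound dilution series for 16 hr at 37 C. After adding substrate reagent and 60 min at room temperature, dead-cell protease fluorescence gave concentration-response curves fitted by the Hill equation.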

[6] = Cell Viability - LYMP2-023 (AID 975);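 note: cellular ATP measured by luciferase luminescence as viability proxy; cells exposed to compound for 24 hours at 37 °C; plate controls were DMSO only for no effect and 92 µM tetraoctylammonium bromide control for full effect; nearly all actives have a fitted effect of over 55% in size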
How it was run: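 Steps: seed 2500 human lymphoblastoid cells per well, incubate 5 hr at 37 C, add compound for 24 hr at 37 C, add CellTiter-Glo, hold 30 min at room temperature, read luminescence. AC50 derived by Hill modelling.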

[7] = Cell Viability - LYMP1-002 - Assay at 24 hr (AID 993); note: % is set by controls: 0 for no effect and ±100 for the full control effect
How it was run: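 Acute toxicity is measured as concentration-dependent loss of cellular ATP in a human lymphoblastoid line (Coriell LYMP1-002) after 24 h treatment in complete medium. ATP is quantified by luciferase luminescence and AC50 derived by Hill modelling.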

[8] = target: Peroxisome proliferator-activated receptor gamma (Homo sapiens) (UniProt P37231); assay: qHTS assay for small molecule agonists of peroxisome proliferator-activated receptor gamma signaling (AID 588536; active = well fitted curve in the direction sought with a large enough effect in the signal ratio, with a control signal flat, not every such curve was filed as active; the % refers to the signal ratio;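 note: 0% = DMSO basal wells and 100% = rosiglitazone at 2 µM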)
How it was run: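 Cells were plated and held 6–6.5 h at 37 C, then compounds were added as a titration series. After a further 16 h, CCF4 dye was loaded for 2 h at room temperature and emission at 460/530 nm recorded.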

[9] = target: Vitamin D3 receptor (Homo sapiens) (UniProt P11473); assay: qHTS assay for small molecule antagonists of vitamin D receptor signaling (AID 588541; calls by dose curve;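 note: receptor activated by calcitriol during compound treatment; % is set by controls: 0 for no effect and ±100 for the full control effect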)
How it was run: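 Antagonist-mode beta-lactamase reporter assay: HEK293T VDR-UAS-bla cells were exposed to titrated compound alongside 1-alpha,25-dihydroxyvitamin D3 at 3 nM final for 16 h. Values were normalized to the 50 nM agonist control and DMSO basal, with IC50 and efficacy from Hill equation fits.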

[10] = target: Thyroid hormone receptor beta (Homo sapiens) (UniProt P10828); assay: qHTS assay for small molecule antagonists of thyroid hormone receptor beta signaling (AID 588547; active = well fitted inhibition curve with a large enough effect in the signal ratio, with a control signal flat, not every such curve was filed as active; the % refers to the signal ratio;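 note: cells stimulated with 0.4 nM T3 agonist during compound exposure; % is set by controls: 0 for no effect and ±100 for the full control effect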); conditions: TR-UAS-bla HEK293, beta-lactamase ratio, antagonist mode, 18 h
How it was run: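 Inhibition of T3-driven (0.4nM final) beta-lactamase reporter activity was measured over 0.59 nM to 92 uM compound after 18 h at 37 C. The cells were GripTite HEK293 TR-UAS-bla in charcoal/dextran-stripped serum, with CCF4 ratio read-out and IC50 from Hill fits.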

[11] = target: Voltage-gated inwardly rectifying potassium channel KCNH2 (Homo sapiens) (UniProt Q12809); assay: qHTS Assay for Small Molecule Inhibitors of the Human hERG Channel Activity (AID 588834);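 note: U2OS cells transduced with hERG by BacMam; top concentration of the series differs between compounds; % is set by controls: 0 for no effect and ±100 for the full control effect; lower thallium flux fluorescence means stronger hERG block; nearly all actives have a fitted effect of over 50% in size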
How it was run: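 Cells were infected with hERG-BacMam virus for 4 hrs at room temperature, grown overnight, then seeded at 2000/well. After dye loading and roughly 10 min compound treatment, thallium influx was triggered and fluorescence recorded.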

[12] = qHTS assay for small molecule disruptors of the mitochondrial membrane potential - 1 hr assay (AID 651754; calls by dose curve; note: % is set by controls: 0 for no effect and ±100 for the full control effect; nearly all actives have a fitted effect of over 35% in size)
How it was run: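 Loss of mitochondrial potential shifts the cationic dye from red mitochondrial aggregates to green cytoplasmic monomers. Cells (HepG2) are treated with compound for 1 hr before a 30 min dye incubation at 37C.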

[13] = qHTS assay for small molecule disruptors of the mitochondrial membrane potential - 5 hr assay (AID 651755; calls by dose curve; note: % is set by controls: 0 for no effect and ±100 for the full control effect; nearly all actives have a fitted effect of over 40% in size)
How it was run: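 Membrane-potential dye readout: red aggregate (540 ex/590 em) versus green monomer (490 ex/535 em) fluorescence after 30 min dye loading, following 5 hr compound exposure at 37C of overnight-plated HepG2 cells.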

[14] = target: Tumor necrosis factor (Homo sapiens) (UniProt P01375); assay: qHTS assay to identify small molecules that stimulate Tumor Necrosis Factor-alpha (TNF-alpha) secretion (AID 651757; active = well fitted curve in the direction sought with a large enough effect in the signal ratio; the % refers to the signal ratio; note: 0% is about no effect)
How it was run: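 Human monocytic THP-1 cells are plated, treated with compound and held at 37 C for 17 hrs. Labeled anti-TNF-alpha antibody mixture is then added; after 3 hr at room temperature, TR-FRET signal reports secreted TNF-alpha.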

[15] = qHTS assay for small molecule agonists of the antioxidant response element (ARE) signaling pathway measured by Nrf2-dependant transcriptional activity - cell viability counter screen (AID 720653; active = well fitted curve in the direction sought with a large enough effect in the repeat runs; an effect the other way counts as inactive or inconclusive; note: % is set by controls: 0 for no effect and ±100 for the full control effect); conditions: ARE-bla HepG2 viability, CellTiter-Glo ATP luminescence, 16 h; hits give low values
How it was run: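 Cytotoxicity counter screen: intracellular ATP quantified by CellTiter-Glo luminescence in the same ARE-bla HepG2 plates, after 16 h compound exposure and a 2 h beta-lactamase substrate step.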

[16] = qHTS assay for cell viability of HEK293 cells (AID 743288); conditions: ATP luminescence (CellTiter-Glo), 18 h, hits give low values; note: % is set by controls: 0 for no effect and ±100 for the full control effect; nearly all actives have a fitted effect of over 50% in size
How it was run: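 Quantitative high-throughput screen: compounds were pinned onto parental HEK293 cells (2,000 per well) after a minimum 5 h settling at 37 C, incubated 18 h at 37 C, and intracellular ATP measured by luciferase luminescence.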

[17] = qHTS assay for small molecule activators of the human pregnane X receptor (PXR) signaling pathway (AID 720659; call rule not given here; note: 0% is about no effect)
[18] = target: Nuclear receptor ROR-gamma (Homo sapiens) (UniProt P51449); assay: qHTS assay for small molecule antagonists of the retinoid-related orphan receptor gamma (ROR-gamma) signaling pathway (AID 651802);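 note: CHO cells with doxycycline-induced ROR-gamma expression; % is set by controls: 0 for no effect and ±100 for the full control effect; nearly all actives have a fitted effect of over 60% in size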
How it was run: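 Steps: cells dispensed; compound or DMSO transferred by pin tool; doxycycline added to induce the ROR response element-driven luciferase; plates held 16hr at 37C; ONE-Glo added and luminescence measured.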

[19] = target: Nuclear receptor subfamily 1 group I member 2 (Rattus norvegicus) (UniProt Q9R1A7); assay: qHTS assay for small molecule activators of the rat pregnane X receptor (rPXR) signaling pathway (AID 651751; call rule not given here; note: 0% is about no effect); conditions: rPXR reporter cells, luciferase (One-Glo), 24 h
[20] = target: Cytochrome P450 3A4 (Homo sapiens) (UniProt P08684); assay: qHTS Assay for Inhibitors and Substrates of Cytochrome P450 3A4 (AID 884); note: % is set by controls: 0 for no effect and ±100 for the full control effect; nearly all actives have a fitted effect of over 50% in size
How it was run: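 Luminescent readout of luciferin produced by CYP3A4 (20 nM) dealkylation of Luciferin-PPXE, 25 uM (its KM). NADPH-driven reaction ran 60 min at RT after 10 min compound preincubation; data scaled to 57 uM ketoconazole as 100% inhibition.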

Sequence of Peroxisome proliferator-activated receptor gamma (Homo sapiens) (P37231 whole entry, looked up): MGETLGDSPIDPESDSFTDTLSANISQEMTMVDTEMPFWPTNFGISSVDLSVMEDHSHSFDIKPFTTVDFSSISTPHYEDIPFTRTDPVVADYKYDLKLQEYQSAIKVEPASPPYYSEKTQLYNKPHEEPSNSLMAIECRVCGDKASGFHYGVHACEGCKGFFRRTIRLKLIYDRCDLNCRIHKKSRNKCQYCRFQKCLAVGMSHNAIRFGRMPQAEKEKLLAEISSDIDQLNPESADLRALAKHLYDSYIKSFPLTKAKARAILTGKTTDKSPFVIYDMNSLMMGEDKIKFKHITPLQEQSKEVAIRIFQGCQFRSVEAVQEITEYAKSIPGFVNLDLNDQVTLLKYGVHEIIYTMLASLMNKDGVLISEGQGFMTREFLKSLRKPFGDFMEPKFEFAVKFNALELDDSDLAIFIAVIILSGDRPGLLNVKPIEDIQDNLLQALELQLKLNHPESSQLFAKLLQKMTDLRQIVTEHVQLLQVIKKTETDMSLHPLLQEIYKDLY
Sequence of Thyroid hormone receptor beta (Homo sapiens) (P10828 whole entry, looked up): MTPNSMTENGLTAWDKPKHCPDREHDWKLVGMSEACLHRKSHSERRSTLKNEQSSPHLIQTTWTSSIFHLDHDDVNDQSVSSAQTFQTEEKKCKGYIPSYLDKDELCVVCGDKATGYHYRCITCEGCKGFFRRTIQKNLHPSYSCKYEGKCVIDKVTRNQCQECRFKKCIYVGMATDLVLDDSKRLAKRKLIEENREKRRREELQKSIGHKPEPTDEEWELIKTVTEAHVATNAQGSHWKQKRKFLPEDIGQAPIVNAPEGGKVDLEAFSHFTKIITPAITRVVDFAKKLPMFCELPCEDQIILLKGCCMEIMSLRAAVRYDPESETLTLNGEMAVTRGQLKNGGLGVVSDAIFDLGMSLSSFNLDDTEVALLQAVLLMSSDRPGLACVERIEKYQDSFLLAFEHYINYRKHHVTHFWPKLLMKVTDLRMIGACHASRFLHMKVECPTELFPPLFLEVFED
Sequence of Voltage-gated inwardly rectifying potassium channel KCNH2 (Homo sapiens) (Q12809 whole entry, looked up): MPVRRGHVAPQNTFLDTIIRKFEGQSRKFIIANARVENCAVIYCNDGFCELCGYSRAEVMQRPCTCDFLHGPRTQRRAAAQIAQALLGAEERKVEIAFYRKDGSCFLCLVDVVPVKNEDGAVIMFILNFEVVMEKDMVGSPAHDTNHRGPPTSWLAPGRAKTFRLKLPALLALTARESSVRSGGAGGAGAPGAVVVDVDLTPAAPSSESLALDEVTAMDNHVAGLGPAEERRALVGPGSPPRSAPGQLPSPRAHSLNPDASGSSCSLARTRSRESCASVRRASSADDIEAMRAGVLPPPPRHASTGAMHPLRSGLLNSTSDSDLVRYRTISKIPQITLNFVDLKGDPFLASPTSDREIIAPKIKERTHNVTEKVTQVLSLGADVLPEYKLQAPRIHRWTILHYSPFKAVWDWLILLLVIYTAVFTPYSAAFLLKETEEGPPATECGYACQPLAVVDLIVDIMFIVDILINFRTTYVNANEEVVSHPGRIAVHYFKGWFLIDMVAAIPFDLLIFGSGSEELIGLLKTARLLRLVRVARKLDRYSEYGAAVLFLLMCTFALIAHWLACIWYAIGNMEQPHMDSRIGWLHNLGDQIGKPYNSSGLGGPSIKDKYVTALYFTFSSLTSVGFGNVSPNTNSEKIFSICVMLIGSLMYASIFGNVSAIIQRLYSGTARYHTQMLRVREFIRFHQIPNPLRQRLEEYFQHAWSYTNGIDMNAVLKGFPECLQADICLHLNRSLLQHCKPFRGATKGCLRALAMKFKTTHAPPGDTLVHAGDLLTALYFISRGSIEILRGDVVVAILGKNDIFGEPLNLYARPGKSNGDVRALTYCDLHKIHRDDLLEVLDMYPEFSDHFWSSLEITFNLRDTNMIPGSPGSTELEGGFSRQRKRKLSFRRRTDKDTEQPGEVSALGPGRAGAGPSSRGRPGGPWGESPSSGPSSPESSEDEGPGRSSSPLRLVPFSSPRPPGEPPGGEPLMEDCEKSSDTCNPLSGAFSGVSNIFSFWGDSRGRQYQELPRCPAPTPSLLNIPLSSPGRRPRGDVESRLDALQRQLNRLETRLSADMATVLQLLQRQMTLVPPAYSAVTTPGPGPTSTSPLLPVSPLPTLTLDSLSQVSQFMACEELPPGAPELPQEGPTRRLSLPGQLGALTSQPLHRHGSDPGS
Sequence of Nuclear receptor subfamily 1 group I member 2 (Rattus norvegicus) (Q9R1A7 whole entry, looked up): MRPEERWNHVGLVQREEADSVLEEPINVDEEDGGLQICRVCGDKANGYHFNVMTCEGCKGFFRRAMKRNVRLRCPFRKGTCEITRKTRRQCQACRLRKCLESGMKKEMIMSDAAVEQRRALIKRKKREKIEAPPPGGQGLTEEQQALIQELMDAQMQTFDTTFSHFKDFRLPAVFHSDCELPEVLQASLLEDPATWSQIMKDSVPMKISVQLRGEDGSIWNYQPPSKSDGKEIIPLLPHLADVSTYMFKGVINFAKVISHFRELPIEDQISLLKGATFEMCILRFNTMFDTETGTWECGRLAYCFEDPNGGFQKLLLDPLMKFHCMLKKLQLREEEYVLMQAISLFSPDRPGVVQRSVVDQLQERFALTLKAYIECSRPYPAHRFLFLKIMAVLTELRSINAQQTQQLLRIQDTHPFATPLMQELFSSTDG
Sequence of Tumor necrosis factor (Homo sapiens) (P01375 whole entry, looked up): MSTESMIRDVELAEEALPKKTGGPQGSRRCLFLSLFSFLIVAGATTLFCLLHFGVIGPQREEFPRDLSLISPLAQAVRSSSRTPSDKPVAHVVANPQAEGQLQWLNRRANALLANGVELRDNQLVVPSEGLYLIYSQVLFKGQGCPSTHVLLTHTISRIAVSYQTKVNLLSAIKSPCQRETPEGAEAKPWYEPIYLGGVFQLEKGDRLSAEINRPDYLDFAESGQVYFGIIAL
Sequence of Cytochrome P450 3A4 (Homo sapiens) (P08684 whole entry, looked up): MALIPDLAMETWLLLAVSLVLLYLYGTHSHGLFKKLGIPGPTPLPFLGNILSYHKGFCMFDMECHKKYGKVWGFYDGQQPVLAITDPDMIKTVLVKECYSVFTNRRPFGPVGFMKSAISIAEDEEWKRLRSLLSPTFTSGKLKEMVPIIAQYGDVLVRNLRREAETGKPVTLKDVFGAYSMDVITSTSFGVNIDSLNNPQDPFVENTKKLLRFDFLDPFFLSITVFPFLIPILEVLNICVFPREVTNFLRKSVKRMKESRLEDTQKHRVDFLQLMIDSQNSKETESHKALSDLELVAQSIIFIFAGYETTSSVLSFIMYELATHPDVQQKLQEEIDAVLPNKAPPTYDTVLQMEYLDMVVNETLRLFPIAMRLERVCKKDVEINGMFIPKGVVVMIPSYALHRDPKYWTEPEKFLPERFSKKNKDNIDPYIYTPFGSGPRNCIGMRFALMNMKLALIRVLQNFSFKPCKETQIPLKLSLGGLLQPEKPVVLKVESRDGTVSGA
Sequence of Nuclear receptor ROR-gamma (Homo sapiens) (P51449 whole entry, looked up): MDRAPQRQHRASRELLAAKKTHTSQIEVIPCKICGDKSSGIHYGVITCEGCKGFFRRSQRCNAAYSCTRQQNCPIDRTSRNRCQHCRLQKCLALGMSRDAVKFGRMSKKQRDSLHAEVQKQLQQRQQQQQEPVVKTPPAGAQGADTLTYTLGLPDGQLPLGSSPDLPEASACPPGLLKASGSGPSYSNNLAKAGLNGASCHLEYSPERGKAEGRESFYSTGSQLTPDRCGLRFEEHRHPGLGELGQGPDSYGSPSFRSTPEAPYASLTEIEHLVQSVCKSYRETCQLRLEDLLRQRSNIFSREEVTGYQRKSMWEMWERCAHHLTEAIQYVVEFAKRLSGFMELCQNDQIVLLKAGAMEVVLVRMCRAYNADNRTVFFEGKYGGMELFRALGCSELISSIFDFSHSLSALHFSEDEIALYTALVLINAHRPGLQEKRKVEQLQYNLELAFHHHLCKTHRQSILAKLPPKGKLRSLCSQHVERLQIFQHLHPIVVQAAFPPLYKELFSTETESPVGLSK
Sequence of Vitamin D3 receptor (Homo sapiens) (P11473 whole entry, looked up): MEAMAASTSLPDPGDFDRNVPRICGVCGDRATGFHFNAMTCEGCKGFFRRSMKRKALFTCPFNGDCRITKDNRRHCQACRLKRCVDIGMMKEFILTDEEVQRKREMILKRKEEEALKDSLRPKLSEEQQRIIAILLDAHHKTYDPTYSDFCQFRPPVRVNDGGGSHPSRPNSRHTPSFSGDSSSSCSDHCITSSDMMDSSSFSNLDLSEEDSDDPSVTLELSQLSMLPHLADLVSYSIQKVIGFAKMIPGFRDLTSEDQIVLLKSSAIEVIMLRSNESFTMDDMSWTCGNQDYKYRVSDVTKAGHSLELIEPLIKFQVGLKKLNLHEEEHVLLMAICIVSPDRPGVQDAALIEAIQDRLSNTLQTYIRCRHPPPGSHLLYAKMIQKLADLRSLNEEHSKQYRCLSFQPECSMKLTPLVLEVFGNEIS

Cc1ccc(N)cc1Cl
inactive: Potency [1] | Potency [2] | outcome [3] | outcome [4] | Potency [5] | Potency [6] | Potency [7] | outcome [8] | outcome [9] | activity change % (negative = inhibition) [10] -8.08% | Potency [11] | Potency [12] | Potency [13] | outcome [14] | max response [15] 7.4% | max response [16] -1.75% | outcome [17]

Clc1ccc(C(Cl)(Cl)Cl)c(Cl)c1
inactive: Potency [1] | Potency [2] | outcome [3] | Potency [5] | Potency [6] | Potency [7] | outcome [8] | outcome [9] | activity change % (negative = inhibition) [10] 16.5% | Potency [12] | Potency [13] | outcome [14] | Potency [18] | max response [15] -1.74% | max response [16] -3.16% | max response [19] -3.95% | outcome [17]

CC(C)OC(=O)Cc1ccccc1
inactive: Potency [1] | Potency [2] | outcome [3] | outcome [4] | Potency [20] | Potency [5] | Potency [6] | Potency [7] | outcome [8] | outcome [9] | activity change % (negative = inhibition) [10] -4.91% | Potency [11] | Potency [12] | Potency [13] | outcome [14] | Potency [18] | max response [15] -4.02% | max response [16] -4.3% | max response [19] 1.04% | outcome [17]

OCCCCO
inactive: Potency [1] | Potency [2] | outcome [3] | outcome [4] | Potency [20] | Potency [5] | Potency [6] | Potency [7] | outcome [8] | outcome [9] | activity change % (negative = inhibition) [10] 10.4% | Potency [11] | Potency [12] | Potency [13] | outcome [14] | Potency [18] | max response [15] -2.13% | max response [16] -3.14%

Clc1ccc(Cl)c(Cl)c1
inactive: Potency [1] | Potency [2] | outcome [3] | outcome [4] | Potency [20] | Potency [5] | Potency [6] | Potency [7] | outcome [8] | outcome [9] | activity change % (negative = inhibition) [10] -0.795% and 9.45% | Potency [11] | Potency [12] | Potency [13] | outcome [14] | Potency [18] | max response [15] 4.11% and 3.77% | max response [16] 9.56% and -10% | max response [19] 1.05% and -0.643%

CC(C)CON=O
inactive: Potency [1] | Potency [2] | outcome [3] | outcome [4] | Potency [20] | Potency [5] | Potency [7] | outcome [8] | outcome [9] | Potency [11] | Potency [12] | Potency [13] | outcome [14] | max response [15] 3.18% | max response [16] -12.6% | max response [19] 4.86% | outcome [17]

CN=C=O
inactive: Potency [1] | Potency [2] | outcome [3] | outcome [4] | Potency [20] | Potency [5] | Potency [6] | Potency [7] | activity change % (negative = inhibition) [10] -7.41% | Potency [11] | Potency [12] | Potency [13] | outcome [14] | Potency [18] | max response [15] -4.34% | max response [16] 3.09% | max response [19] 8.83% | outcome [17]

C=CCCl
inactive: Potency [1] | Potency [2] | outcome [3] | outcome [4] | Potency [20] | Potency [5] | Potency [6] | outcome [8] | outcome [9] | activity change % (negative = inhibition) [10] -1.64% | Potency [11] | Potency [12] | Potency [13] | outcome [14] | Potency [18] | max response [15] -2.66% | max response [16] 2.61% | max response [19] 0.623% | outcome [17]

c1ccoc1
inactive: Potency [1] | Potency [2] | outcome [3] | outcome [4] | Potency [20] | Potency [5] | Potency [6] | Potency [7] | outcome [8] | outcome [9] | activity change % (negative = inhibition) [10] 20.3% | Potency [11] | Potency [12] | Potency [13] | outcome [14] | max response [15] 9.49% | max response [16] 0.0286% | max response [19] 3.47% | outcome [17]

CCC(Cl)[N+](=O)[O-] (stereo not given)
inactive: Potency [1] | Potency [2] | outcome [3] | outcome [4] | Potency [20] | Potency [5] | Potency [6] | Potency [7] | outcome [8] | outcome [9] | activity change % (negative = inhibition) [10] -30.2% | Potency [11] | Potency [12] | Potency [13] | outcome [14] | Potency [18] | max response [15] -4.85% | max response [16] -3.51% | max response [19] -0.428% | outcome [17]

Clc1cccc2ccccc12
inactive: Potency [1] | Potency [2] | outcome [3] | outcome [4] | Potency [20] | Potency [5] | Potency [6] | Potency [7] | outcome [9] | activity change % (negative = inhibition) [10] -4.95% | Potency [11] | Potency [12] | Potency [13] | outcome [14] | Potency [18] | max response [15] 5.5% | max response [16] -4.26% | max response [19] 3.21% | outcome [17]

CC(C)Br
inactive: Potency [1] | Potency [2] | outcome [3] | outcome [4] | Potency [20] | Potency [5] | Potency [6] | Potency [7] | outcome [8] | outcome [9] | Potency [11] | Potency [12] | Potency [13] | outcome [14] | Potency [18] | max response [16] -0.407% | max response [19] -2.97% | outcome [17]

NNC(N)=S
inactive: Potency [1] | Potency [2] | outcome [4] | Potency [20] | Potency [5] | Potency [6] | Potency [7] | outcome [8] | outcome [9] | activity change % (negative = inhibition) [10] 4.76% | Potency [11] | Potency [12] | Potency [13] | outcome [14] | Potency [18] | max response [15] 16.5% | max response [16] 1.66% | max response [19] 0.379% | outcome [17]
